Inconclusive results are not listed. Activity calls are given as the source filed them. The call rests on the fitted dose curve; in most records, active means well fitted inhibition curve with a large enough effect; inconclusive means small, poorly fitted or top-dose-only effect; inactive means flat fitted curve, though single readings scatter.
Test: Identification of antibody-drug conjugate (ADC) payloads which are substrates of ATP-binding cassette drug efflux transporters: ABCB1-HEK293-pcDNA cell line
Settings: HEK293 empty-vector (pcDNA) control viability, CellTiter-Glo, 48 h
Description: Antibody-drug conjugates (ADCs) feature an antibody recognizing a specific protein joined to a potent toxic payload. Numerous antibody-drug conjugates have received FDA approval; however, clinical resistance arises. Resistance mechanisms include decreased expression or mutation of the antibody target, impaired payload release, or increased expression of ATP-binding cassette (ABC) efflux transporters associated with multidrug resistance. We therefore sought to characterize the interaction of ABC multidrug transporters with ADC payloads. We performed a high-throughput screen with 27 common ADC payloads using cells lines expressing ABC transporters P-glycoprotein (P-gp, encoded by ABCB1) or ABCG2 (encoded by ABCG2). Confirmatory assays were also performed using cells transfected to express P-gp, ABCG2, or MRP1 (encoded by ABCC1). Several commonly used ADC payloads were substrates of P-gp, including calicheamicin gamma1, monomethyl auristatin E, DM1, and DM4. All the pyrrolobenzodiazepines tested - SJG136, SGD-1882, SG2057, and SG3199 - were substrates of P-gp, ABCG2, and MRP1. […] These findings highlight the risk of transporter-mediated resistance with certain ADC payloads and underscore the importance of selecting payloads that evade ABC transporter recognition in future ADC development.
HEK-293 cells were transfected with empty vector (pcDNA) or vector containing the human ABCB1 (MDR-19), ABCG2 (R-5), or ABCC1 gene (MRP1) and were maintained in EMEM with 2 mg/mL G418 added to maintain transporter expression. The HeLa derivative KB-3-1 and the P-gp overexpressing KB-8-5-11 subline were maintained in DMEM; KB-8-5-11 additionally received 100 ng/mL colchicine. H460 parental cells were obtained from the Division of Cancer Treatment and Diagnosis Tumor Repository, National Cancer Institute at Frederick, MD and were cultured in RPMI. The ABCG2 expressing subline H460 MX20 was generated by selecting H460 cells in 20 nM mitoxantrone. Media in all cases was supplemented with 10% FBS and 1% penicillin-streptomycin. We explored 27 common ADC payloads, in two orthogonal, paired cell line sets-a drug selected and transfected set for each transporter--to identify substrates of the ABC transporters P-gp and ABCG2. Compounds were sourced from Levena Biopharma (San Diego, CA), Selleck Chem (Houston, TX), ChemieTek (Indianapolis, IN), or Microsource Discovery Systems (Gaylordsville, CT). Screening was performed as previously described. Briefly, cells were plated at a density of 500 cells/well in 1536 well plates with compounds added using a 1536-head pin tool (Kalypsys, San Diego CA). Cells were incubated with cytotoxic drugs and processed with CellTiter Glo reagent (Promega, Madison, WI) to determine viability after 48 hours. P-gp substrates were identified by comparing compound activity between paired sets of low-expressing (sensitive) and over-expressing (resistant) cell lines.
In the case of `COc1cc2cc(c1Cl)N(C)C(=O)C[C@H](O)[C@]1(C)O[C@H]1[C@H](C)C1C[C@@](O)(NC(=O)O1)[C@H](OC)/C=C/C=C(\C)C2`, the Potency is reported as 2980 nM (active). For `COc1ccc(C2=CN3C(=O)c4cc(OC)c(OCCCOc5cc6c(cc5OC)C(=O)N5C=C(c7ccc(N)cc7)C[C@@H]5C=N6)cc4N=C[C@H]3C2)cc1`, the Potency was 1.3 nM (active). With `COc1cccc2c1C(=O)c1c(O)c3c(c(O)c1C2=O)C[C@@](O)(C(=O)CO)C[C@@H]3O[C@H]1C[C@H](N)[C@H](O)[C@H](C)O1` the Potency was 29.8 nM (active). For `COC(=O)c1cc2c3c(cc(O)c2[nH]1)N(C(=O)c1cc2cc(OC)c(OC)c(OC)c2[nH]1)CC3CCl` (stereo not given), the Potency was 0.4 nM (active). In the case of `CCN[C@H]1CO[C@@H](O[C@H]2[C@H](O[C@H]3C#C/C=C\C#C[C@]4(O)CC(=O)C(NC(=O)OC)=C3/C4=C\CSSSC)O[C@H](C)[C@@H](NO[C@H]3C[C@H](O)[C@H](SC(=O)c4c(C)c(I)c(O[C@@H]5O[C@@H](C)[C@H](O)[C@@H](OC)[C@H]5O)c(OC)c4OC)[C@@H](C)O3)[C@@H]2O)C[C@@H]1OC`, the Potency is reported as 0.2 nM (active). For `CC(C)(C)OC(=O)Nc1ccc2[nH]c(C(=O)N3C[C@@H](CCl)c4c3cc(O)c3ccccc43)cc2c1`, the Potency was 8.4 nM (active). For `CCN(C(C)=O)[C@H]1CO[C@@H](O[C@H]2[C@H](O[C@H]3C#C/C=C\C#C[C@]4(O)CC(=O)C(NC(=O)OC)=C3/C4=C\CSSSC)O[C@H](C)[C@@H](NO[C@H]3C[C@H](O)[C@H](SC(=O)c4c(C)c(I)c(O[C@@H]5O[C@@H](C)[C@H](O)[C@@H](OC)[C@H]5O)c(OC)c4OC)[C@@H](C)O3)[C@@H]2O)C[C@@H]1OC`, the Potency was 1.5 nM (active). In the case of `CCc1c2c(nc3ccc(O)cc13)-c1cc3c(c(=O)n1C2)COC(=O)[C@]3(O)CC`, the Potency is reported as 4.7 nM (active). In the case of `CN(C)CCOc1ccc2[nH]c(C(=O)N3C[C@@H](CCl)c4c3cc(O)c3ccccc43)cc2c1`, the Potency is reported as 0.4 nM (active). In the case of `COc1cccc2c1C(=O)c1c(O)c3c(c(O)c1C2=O)C[C@@](O)(C(=O)CO)C[C@@H]3O[C@H]1C[C@H]2[C@H](O[C@@H]3[C@@H](OC)OCCN32)[C@H](C)O1`, the Potency is reported as 0.0334 nM (active).

Reference: PubChem BioAssay AID2061306 (National Center for Advancing Translational Sciences (NCATS), 2025)
